HT1080-NT tox: qHTS for induction of synthetic lethality in tumor cells producing 2HG: qHTS for the HT-1080-NT fibrosarcoma cell line; HT-1080-NT fibrosarcoma viability, CellTiter-Glo ATP luminescence, 48 h; Potency, µM (series often up to 46.1 µM), inactives show at the highest dose activity, negative = less viability, usual class: cytotoxic; 360,000 compounds, 1.6% hits;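 further: NT is the 2HG producing partner of a matched IDH1 knockdown line; potency means the concentration at half of the fitted maximal effect; 0% = DMSO-treated cells and -100% = media-only wells without cells; nearly all actives have a fitted effect of over 55% in size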
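Toxicity toward the 2HG-producing NT line was scored as %Activity, normalised to DMSO and no-cell wells, from CellTiter-Glo luminescence after 48 hours' treatment.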
HT1080 IDH1KD tx: qHTS for induction of synthetic lethality in tumor cells producing 2HG: qHTS for the HT-1080-IDH1KD cell line; HT-1080 IDH1 knockdown viability, ATP luminescence, 48 h; Potency, µM (highest dose often 46.1 µM), for the others: at the highest dose activity, negative = toxicity, usual class: cytotoxic; 360,000 compounds, 2% hits; AID 686971, 2013;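 further: potency means the concentration at half of the fitted maximal effect; 0% = DMSO wells and -100% = cell-free medium wells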
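Viability of IDH1-knockdown HT-1080 fibrosarcoma cells was assessed by CellTiter-Glo after 48 h at 37 °C with titrated compound; concentration-effect curves were classified by fit quality and response size.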
IL1B secr inh: qHTS for Inhibitors of Inflammasome Signaling: IL-1-beta AlphaLISA Primary Screen; THP-1 LPS/ATP IL-1B secretion, AlphaLISA, 16 h; active compounds read low; activity change, % at 57.5 µM; 360,000 compounds, 4.7% hits; in the data active means activity change below about -50%; inconclusive means mostly about -30% to -49%
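Secreted IL-1B measured by AlphaLISA bead assay after 16 h compound exposure of THP-1 cells; compounds (final up to 57.5 uM) added 1 h before LPS (250 ng/mL) and ATP (1.25 mM) stimulation; lower signal means less secretion.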
DT40 TDP1 CPT: qHTS for Inhibitors of human tyrosyl-DNA phosphodiesterase 1 (TDP1): qHTS in cells in presence of CPT; chicken DT40 Tdp1-/-;hTDP1 cells + 20 nM CPT, ATP luminescence, 48 h; Potency, µM (titrated, usually from 46.2 µM), for inactives: at the top dose activity change, negative = growth inhibition, actives largely listed as inhibitors; 420,000 compounds, 12% hits; AID 686979, 2013; further: potency means the concentration at half of the fitted maximal effect; nearly all actives have a fitted effect of over 55% in size
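Chicken DT40 Tdp1-/- cells complemented with human TDP1, 400 cells/well, exposed to compounds plus 20 nM camptothecin for at least 48 h at 37 C; viability read as ATP content by CellTiter-Glo luminescence.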
TDP1 cell noCPT: qHTS for Inhibitors of human tyrosyl-DNA phosphodiesterase 1 (TDP1): qHTS in cells in absence of CPT. 420,000 compounds, 15% hits. DT40 Tdp1-/- hTDP1 cells, no CPT, ATP luminescence, 48 h. Potency, µM (doses to about 46.2 µM), for inactives: at the top dose activity change, negative = growth inhibition, most hits filed as inhibitors; further: potency means the concentration at half of the fitted maximal effect; nearly all actives have a fitted effect of over 55% in size
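Camptothecin absent (DMSO only). Human TDP1-complemented DT40 knockout cells, 400 cells/well, 37 °C for minimum 48 hr; ATP measured via CellTiter-Glo, 30 min dark incubation, luminescence.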
* = called active by the depositor; ? = inconclusive; · = no result given; [ ] = remark or other dose. In the library only some 19% were active in any assay of this set; here they are far more common. Unless noted, the call rests on the fitted dose curve; in most records, active means well fitted curve in the direction sought with a large enough effect; inconclusive means small, poorly fitted or top-dose-only effect, or another doubt; inactive means no such curve, though single readings can be large; an effect the other way counts as inactive or inconclusive. Unless noted, on the % scale 0 is the no-effect control and ±100 the full control effect.

SMILES	HT1080-NT tox	HT1080 IDH1KD tx	IL1B secr inh	DT40 TDP1 CPT	TDP1 cell noCPT
Cc1cccc(-n2c(O)c(C=NC3CCS(=O)(=O)C3)c3ccccc3c2=O)c1 (stereo not given)	-2.7%	-1.0%	12.6	13µM*	?
CC(=O)Oc1ccc(C(=O)Nc2cccc(C(=O)c3ccc(C)c(C)c3)c2)cc1	-4.9%	?	-6.1	?	?
Cc1ccc(S(=O)(=O)NC(=O)C2(C)CCN2C(=O)Cc2ccc(Cl)cc2Cl)nc1 (stereo not given)	?	?	24.8	-25.3%	3.8%
CCOc1cc(C(=O)N2CC(=O)Nc3ccc(C)cc3C2c2ccccc2)cc(OCC)c1OCC (stereo not given)	·	·	·	18.4µM*	20.6µM*
CCc1c(C(C)=O)oc2ccc3c(C)cc(=O)oc3c12	-4.6%	-0.2%	-10.3	-5.0%	?
COc1ccc(CN(C)C(=O)Cn2cnc(C(=O)Nc3ccc(C)c(C)c3)n2)cc1OC	2.7%	2.2%	23.0	18.4µM*	?
O=C(NC(=S)N(Cc1ccccc1)Cc1ccccc1)C1CCCCC1	-6.1%	0.9%	-6.6	?	23.1µM*
CCc1ccc(C(=O)Nc2ccc(OC)c(S(=O)(=O)N3CCOCC3)c2)cc1	-13.9%	-12.5%	-18.2	7.3%	-4.0%
CC(=O)c1cccc(-c2ccc3c(c2)C(C)(Cc2ccccc2C#N)C(=O)N3)c1 (stereo not given)	-20.4%	-12.4%	38.1	16.4µM*	?
CCN(CC)C(CNS(=O)(=O)c1ccc(Cl)cc1)c1ccccc1 (stereo not given)	-5.9%	2.4%	-4.1	-3.2%	-23.1%
CC12CCC(=O)C=C1CCC1C2C(O)CC2(C)C1CCC21OCC1=O (stereo not given)	11.2%	-1.4%	?	-28.1%	-29.9%
CC1CCCC(NC(=O)c2cccc(S(=O)(=O)N3CCCCC3)c2)C1C (stereo not given)	-0.6%	2.0%	-22.8	20.6µM*	?
COc1ccc(CCN2C(=O)COc3ccccc3C2C(=O)NC(C)(C)C)cc1OC (stereo not given)	5.0%	22.8%	-3.5	-2.4%	-13.7%
CC(=O)c1ccc(F)c(-c2cc(C)cc3c2OC(CNC(=O)C(C)n2nc(C)cc2C)C3)c1 (stereo not given)	·	·	·	0.3%[9.04 µM]	-20.5%
O=C(CNC(=O)c1ccc2c(=O)n3c(nc2c1)CCC3)Nc1ccc(F)c(F)c1	-5.5%	2.0%	0.5	-10.6%	-7.9%
COc1cccc(C(=O)NC(=S)Nc2ccc3c4c(cccc24)CC3)c1	1.2%	-7.7%	-11.1	?	?
O=[N+]([O-])c1ccc(Nc2nc(N/N=C\c3ccc4c(c3)OCO4)nc(N3CCCCC3)n2)cc1	-14.9%	-5.0%	?	20.6µM*	16.4µM*
Cc1cc(N2CCN(Cc3nc(-c4ccc(Cl)cc4)oc3C)CC2)cc(C)n1	20.6µM*	20.6µM*	·	11.6µM*	18.4µM*
CCC(CO)Nc1ccn2nc(-c3cc(OC)c(OC)c(OC)c3)cc2n1 (stereo not given)	-16.1%	-17.2%	?	?	14.6µM*
COc1ccc(-n2c(=O)c3c4c(sc3n3c(=S)[nH]nc23)CCCC4)cc1	?	19.8%	-14.3	?	?
O=C(COC(=O)c1ccc(O)cc1O)NC1CC1	9.8%	1.0%	25.6	-3.1%	9.6%
Cc1cc(-c2ccccc2)nc(N/N=C/c2ccc(O)cc2O)n1	?	2.06µM*	-89.5*	?	18.4µM*
CCc1nnc(NC(=O)c2nc3nc(C)cc(C)n3n2)s1	0.4%	-6.8%	-3.7	0.5%	-4.0%
COc1cccc(CCc2nc3ccccc3c(=O)n2N)c1	5.0%	-2.6%	-7.4	?	20.6µM*
Cc1ccc(NC(=O)CSc2ccc(C(N)=O)cc2[N+](=O)[O-])cc1C	-4.7%	-13.1%	24.0	10.3µM*	16.4µM*
SMILES	HT1080-NT tox	HT1080 IDH1KD tx	IL1B secr inh	DT40 TDP1 CPT	TDP1 cell noCPT
CCOc1ccc(S(=O)(=O)N2CCCCC2)cc1NC(=O)Cc1ccc(OC)cc1	-5.9%	-4.7%	-1.4	?	?
C=CCOc1c(CNc2ccc(S(N)(=O)=O)cc2)cccc1OC	-9.6%	-10.4%	?	?	18.4µM*
CCN1CCN(S(=O)(=O)c2ccc(Cl)c(C(=O)Nc3ccccc3N3CCCCC3)c2)CC1	?	?	-73.2*	16.4µM*	25.9µM*
COc1ccc2oc(C(=O)NCCN3CCOCC3)c(C)c2c1OC	-11.0%	-7.1%	0.0	-12.4%	-7.9%
COc1cccc(CN2CCC2(C)C(=O)Nc2cccc3cccnc23)c1OC (stereo not given)	?	?	-1.2	16.4µM*	18.4µM*
Cn1cc(-c2cc3n(n2)CCC(=O)N3CCCC(=O)NCc2ccc(F)cc2)c2ccccc21	·	·	·	16.4µM*	?
CCCc1cc(=O)[nH]c2nnc(SCC(=O)Nc3ccc4c(c3)OCCO4)n12	10.4%	15.1%	14.1	2.9%	-3.4%
CN(C)c1ccc(/C=C/c2ccnc3ccccc23)c(F)c1	·	·	·	?	12.6µM*
CCC(C)NC(=O)c1c(N)n(/N=C/c2ccccn2)c2nc3ccccc3nc12 (stereo not given)	-8.7%	0.9%	-83.0*	20.6µM*	20.6µM*

Source: PubChem BioAssay (National Center for Advancing Translational Sciences (NCATS))
